Test results as given in PubChem BioAssay.
Calls of active or inactive are those of the source.

What was measured:
[1] = system: XIP peptide (Xip251-270) binding; assay: small-molecule binders of XIP peptide, primary screen, biochemical, small-molecule microarray, fluorescence 635/667 nm, 0.1 µg/mL protein (AID 1182); conditions: fluorescent protein binding, 635 nm, higher = more signal, called active from +8 up or from −8 down
XIP peptide (Xip251-270) = assay: small-molecule binders of XIP peptide, primary screen, biochemical, small-molecule microarray, fluorescence 635/667 nm, 0.5 µg/mL protein (AID 1183); conditions: small-molecule microarray binding, fluorescence 635 nm; higher = more signal
[2] = Plasmodium falciparum growth inhibition, primary screen, strain 3D7, DAPI fluorescence, 100 nL (AID 1184);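 also: parasites grown inside human red blood cells in medium with human serum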; conditions: P. falciparum 3D7 growth, 3 d, higher = more signal
[3] = target: Homeobox protein Hox-A13 (Mus musculus) (UniProt Q62424); assay: inhibitors of HoxA13-DNA binding, primary screen, biochemical, fluorescence polarization, labeled oligonucleotide (AID 1185); conditions: 15 min, higher = more signal, called active from +8 up or from −8 down
Chain of Homeobox protein Hox-A13 (Mus musculus) (Q62424 whole entry, looked up): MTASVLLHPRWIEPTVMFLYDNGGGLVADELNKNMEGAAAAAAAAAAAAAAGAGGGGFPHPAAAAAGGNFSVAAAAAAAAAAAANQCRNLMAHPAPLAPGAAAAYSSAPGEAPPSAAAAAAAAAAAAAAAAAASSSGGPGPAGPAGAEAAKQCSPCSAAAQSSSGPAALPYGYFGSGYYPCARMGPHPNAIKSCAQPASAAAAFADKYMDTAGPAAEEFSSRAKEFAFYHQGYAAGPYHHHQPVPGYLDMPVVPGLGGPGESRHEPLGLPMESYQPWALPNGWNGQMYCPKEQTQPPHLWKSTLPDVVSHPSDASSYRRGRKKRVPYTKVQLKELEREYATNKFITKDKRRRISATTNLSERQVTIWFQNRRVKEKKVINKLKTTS

Row | SMILES | composite z-score [1] | composite z-score (XIP peptide (Xip251-270)) | z-score [2] | z-score [3]
1 | COC(=O)[C@H](C)NC(=O)CC=C[C@@H](C)[C@@H]1C=C[C@H](O)[C@@H](CO)O1 | 0.672 (inactive) | 0.0241 | -1.66 | -0.56 (inactive)
2 | CCN1C(=O)[C@H]2[C@H]3[C@H](O)[C@H](O)CC(=NOC[C@@H](O)[C@H]4O[C@@H]5OC(C)(C)O[C@@H]5[C@H]4O)[C@@H]3CC[C@H]2C1=O | -0.0371 (inactive) | 0.33 | 0.663 | 0.303 (inactive)
3 | COC(=O)[C@H](C)NC(=O)CCC1CC(OC(=O)NCc2cccc3ccccc23)CC2(CCCC(COC(=O)NCc3ccccc3)O2)O1 (some centres undefined) | 0.0457 (inactive) | 0.461 | -2.02 | -1.39 (inactive)
4 | O=C1C=C[C@@H](O)[C@@H]2[C@@H]3C(=O)N(Cc4ccccc4)C(=O)[C@@H]3CC[C@@H]12 | 0.771 (inactive) | -0.0049 | -0.0141 | 0.291 (inactive)
5 | COc1ccc(COC(=O)NN=C2C[C@@H](O)[C@@H](O)[C@@H]3[C@@H]4C(=O)N(c5cccc(Oc6ccccc6)c5)C(=O)[C@@H]4CC[C@H]23)cc1 | -0.538 (inactive) | -0.255 | -1.34 | -3.81 (inactive)
6 | CC(=O)OC[C@H]1O[C@H](CCON=C(C)C)C=C[C@@H]1OC(C)=O | -0.843 (inactive) | 0.0795 | 1.48 | 0.389 (inactive)
7 | CO[C@@H]1C=CCC(=O)N[C@@H](C)C(=O)OC[C@@H](NS(=O)(=O)c2ccc(C)cc2)[C@H](C)C=CCC(=O)OC[C@H]1C | -0.778 (inactive) | 0.247 | 0.251 | -1.06 (inactive)
8 | CC(CCC(=O)OC[C@H]1O[C@H](C#Cc2ccccc2)C=C[C@@H]1Oc1ccc(C)cc1)=NOC(C)CN1CCCCc2nc(C)c(C)cc21 (some centres undefined) | -0.185 (inactive) | 0.0787 | -2.06 | -2.02 (inactive)
9 | CC#CCOCCC=C1c2ccccc2[C@@H](OC)[C@@H]1C | 0.772 (inactive) | 0.0938 | -1.02 | -3 (inactive)
10 | CC(CCN1CCc2nc(-c3ccccc3)c(-c3ccccc3)cc2C1)=NOC(C)CN1CCCc2nc(C)c(C)cc21 (centres undefined) | 0.161 (inactive) | 0.558 | 0.5 | -9.97 (active)
11 | C=CC[C@@H]1C=C[C@H](ON=CC[C@@H]2C=C[C@H](OC(C)=O)[C@@H](COC(C)=O)O2)[C@@H](CO)O1 | 0.571 (inactive) | 0.749 | 0.422 | -0.273 (inactive)
12 | CCOC(=O)NN=C1C[C@@H](O)[C@@H](O)[C@@H]2[C@@H]3C(=O)N(CC)C(=O)[C@@H]3CC[C@H]12 | 0.124 (inactive) | -0.379 | 0.613 | 0.368 (inactive)
13 | COCC#Cc1ccc([C@@H]2N[C@H](C(=O)O)CC[C@H]2C)cc1 | -0.238 (inactive) | -0.52 | 0.383 | -1.46 (inactive)
14 | C[C@@H]1C=CCC(=O)OC[C@H](C)C(=O)N[C@@H](Cc2ccccc2)C(=O)OC1 | -0.478 (inactive) | -0.0947 | -1.55 | 2.57 (inactive)
15 | CC(=O)OC[C@H]1O[C@H](CC=NOC(C)CN2CCCc3nc(C)c(C)cc32)C=C[C@@H]1OC(C)=O (some centres undefined) | 1.29 (inactive) | 0.618 | -0.224 | -6.1 (inactive)
16 | CC(C)CON=C1C[C@@H](O)[C@@H](O)[C@@H]2[C@@H]3C(=O)N(c4ccc(F)cc4F)C(=O)[C@@H]3CC[C@@H]12 | 0.681 (inactive) | 0.218 | -1.66 | -0.567 (inactive)
17 | COc1ccc(O[C@H]2C=C[C@@H](C#Cc3ccccc3)O[C@@H]2CO)cc1 | -0.727 (inactive) | 0.266 | 0.284 | -3.22 (inactive)
18 | CC(=O)OC[C@H]1O[C@@H](ON=C(C)CCN2CCCCc3nc(C)c(C)cc32)[C@H](OC(C)=O)[C@@H](OC(C)=O)[C@@H]1OC(C)=O | -0.0733 (inactive) | 0.566 | -0.98 | -3.93 (inactive)
19 | C#CCCCON=C1C[C@@H](O)[C@@H](O)[C@@H]2[C@@H]3C(=O)N([C@@H](C)c4ccccc4)C(=O)[C@@H]3CC[C@@H]12 | -0.406 (inactive) | -0.125 | -0.913 | -2.28 (inactive)
20 | COc1ccc(COC(=O)NN=C2C[C@@H](O)[C@@H](O)[C@@H]3[C@@H]4C(=O)N(C(C)(C)C)C(=O)[C@@H]4CC[C@@H]23)cc1 | 0.457 (inactive) | 0.48 | 0.553 | -1.64 (inactive)
21 | CC(C)CON=C1C[C@@H](O)[C@@H](O)[C@@H]2[C@@H]3C(=O)N(Cc4ccc5c(c4)OCO5)C(=O)[C@@H]3CC[C@@H]12 | -0.263 (inactive) | -0.266 | -0.721 | -0.441 (inactive)
